These results are taken from PubChem BioAssay (NCATS).

Several values for one entry are separate records, joined by “and”; a condition that tells them apart may be missing. Identical values can stand only once. Records with an inconclusive call do not appear. More than one record can exist for a structure, and the calls need not agree. A number with no mark means an inactive call. Activity calls are given as the source filed them. Calls come from the whole dose curve; as a rule, active = well fitted inhibition curve with a large enough effect; inconclusive = small, poorly fitted or top-dose-only effect; inactive = flat fitted curve, though single readings scatter.

One assay relates to CRL-7250. The experiment in a line: Cytotoxic Profiling of Annotated Libraries Using Quantitative High-Throughput Screening (AID 1296008). For max response: % is set by controls: 0 for no effect and ±100 for the full control effect. Note: potency is the fitted concentration of half-maximal effect. The conditions noted are these: Five cell lines viability, CellTiter-Glo ATP luminescence, 48-72 h; max response: active compounds read low. An outline of the steps:
(§1)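 Cytotoxicity was measured as CellTiter-Glo ATP luminescence, read after 10 min at room temperature. Compound treatment of the cells lasted 48 or 72 hr at 37 degrees Celsius in a qHTS format.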
(Cellular ATP, detected with luciferase, serves as a proxy for viable cell number.)

Another assay has as its system HEK293. Described as above. The conditions noted are these: Five cell lines viability, CellTiter-Glo ATP luminescence, 48-72 h; max response: active compounds read low. An outline of the steps:
as §1

The test system of assay [1] is HaCat. The description is as above. The note with it: Five cell lines viability, CellTiter-Glo ATP luminescence, 48-72 h; max response: active compounds read low. The procedure, abridged: as §1
A further assay concerns NIH3T3. The assay is described as above. The conditions noted are these: Five cell lines viability, CellTiter-Glo ATP luminescence, 48-72 h; max response: active compounds read low. The procedure, abridged:
as §1

The subject of assay [2] is HACAT. Put plainly: qHTS assay to identify novel small-molecules to repurpose for Merkel cell carcinoma treatment (AID 1296009). The note with it: MCC and control cell lines, CellTiter-Glo viability, 72 h; series mostly up to 44.8 µM. An outline of the steps: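 Cell viability measured by CellTiter-Glo following 72 hr compound treatment at 37 degree celsius, with NPC and MIPE libraries tested in 8- and 11-point concentration series.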
In general terms: qHTS replaces the single test concentration by a dilution series.

The next assay deals with TAB109. Put plainly: qHTS profiling for inhibitors of Plasmodium falciparum proliferation (AID 504749). Note: potency is the fitted concentration of half-maximal effect. The conditions noted are these: P. falciparum in erythrocytes, SYBR Green DNA, 72 h; series mostly up to 28.7 µM. The procedure, abridged:
(§2)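 In a 72 h erythrocytic culture (37 C, humidified, 5% CO2) at 2.5% hematocrit and 0.3% starting parasitemia, compounds were tested; SYBR Green I in detergent lysis buffer stained parasite DNA overnight.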

In another assay the test system is TAB113. The assay is described as above. The conditions noted are these: P. falciparum in erythrocytes, SYBR Green DNA, 72 h; series mostly up to 28.7 µM. The procedure, abridged: as §2
A further assay deals with TAB165. Described as above. The note with it: P. falciparum in erythrocytes, SYBR Green DNA, 72 h; series mostly up to 28.7 µM. The procedure, abridged: as §2
A further assay has as its system W2. Described as above. The conditions noted are these: P. falciparum in erythrocytes, SYBR Green DNA, 72 h; series mostly up to 28.7 µM. The procedure, abridged:
as §2

For a further assay, the system named is KB-3-1. The experiment in a line: Cytotoxic Profiling of Annotated Libraries Using Quantitative High-Throughput Screening (AID 1296008). For max response: % is set by controls: 0 for no effect and ±100 for the full control effect. Note: potency is the fitted concentration of half-maximal effect. The conditions noted are these: Five cell lines viability, CellTiter-Glo ATP luminescence, 48-72 h; max response: active compounds read low. The procedure, abridged:
as §1
Note: nearly all actives have a fitted effect of over 60% in size.

Consider `CC1(C)O[C@H]2CC(=O)OC[C@]23[C@H]2CC[C@@]4(C)[C@H](c5ccoc5)OC(=O)[C@H]5O[C@]54[C@]2(C)C(=O)C[C@@H]13`, for which the max response in the assay on CRL-7250 is 2.33% and 4%; with HEK293, -8.07%; in the assay with HaCat [1] it was -5.81%; in the assay on NIH3T3, -0.469% and 1.76%. Moreover, the outcome in the assay on CRL-7250, in the assay on HEK293, in the assay on HaCat [1], in the assay with NIH3T3 and in the assay with HACAT [2] was inactive.

As for `NC12CC3CC(CC(C3)C1)C2`, the Potency entry in the assay with TAB109, in the assay with TAB113, with TAB165 and in the assay on W2 was “inactive” throughout. The call with CRL-7250, in the assay with HEK293, in the assay with HaCat [1], in the assay on NIH3T3 and in the assay with HACAT [2] was inactive. The max response in the assay on HEK293 is 1.92%; with HaCat [1], 3.56%; in the assay with KB-3-1, 5.54% and 19.1%; in the assay with NIH3T3, 1.39%.

With `CCCNCC(O)COc1ccccc1C(=O)CCc1ccccc1` (configuration not stated), the Potency with TAB109 is 0.794 µM (active); in the assay with TAB113 it was 0.794 µM (active); in the assay on TAB165, 0.447 µM (active); in the assay on W2, 0.379 µM (active); in the assay on HEK293, 21.1 µM (active). Moreover, the max response with CRL-7250 is -5.96%; in the assay with HaCat [1] it was -2.94%; in the assay with KB-3-1, -15.9% and 1.74%; in the assay with NIH3T3, -20.3% and -9.95%. The result with CRL-7250, in the assay on HaCat [1] and in the assay on HACAT [2] was inactive.

As to `N[C@@H](Cc1c[nH]c2ccc(O)cc12)C(=O)O`, the Potency entry in the assay on TAB109, in the assay with TAB113, in the assay with TAB165 and in the assay with W2 was “inactive” in each case. The max response in the assay with CRL-7250 was -11.6%; with HEK293, 2.68%; in the assay on KB-3-1, 5.77% and -8.69%; with NIH3T3, -0.603% and 4.53%. The call with CRL-7250, with HEK293, with HaCat [1] and in the assay on HACAT [2] was inactive.

`NC(=O)OCC(COC(N)=O)c1ccccc1`: the Potency result in the assay on TAB109, in the assay with TAB113 and with TAB165 was “inactive” each time. For the same molecule, the max response with CRL-7250 is 2.98% and -7.95%; with HEK293 it was -9.25%; in the assay with KB-3-1 it was -1.19%; in the assay on NIH3T3 it was -0.687%. The molecule was classed as inactive in the assay with HEK293, with HaCat [1], with NIH3T3 and in the assay with HACAT [2].

For the molecule `CN1CCN(CCCN2c3ccccc3Sc3ccc(Cl)cc32)CC1`, the values for the max response in the assay on CRL-7250, in the assay with HaCat [1] and with NIH3T3 were -6.94%, 0.937% and -25.1%, respectively. In addition, the molecule was called inactive in the assay on CRL-7250, with HaCat [1] and in the assay with HACAT [2]. The Potency with HEK293 was 14.8 µM (active).

For the molecule `O=C(c1ccc(F)cc1)C1CCN(CCn2c(=O)[nH]c3ccccc3c2=O)CC1`, the Potency entry in the assay on TAB109, in the assay on TAB113 and with TAB165 was “inactive” throughout. Moreover, the max response in the assay on CRL-7250 was -21.4% and 4.56%; in the assay on HEK293, -0.877% and -3.18%; in the assay with HaCat [1] it was -0.754% and -2.78% and -3.98%; in the assay on KB-3-1 it was -2.16% and 6.29%. For the same molecule, the molecule was classed as inactive in the assay with CRL-7250 and in the assay on NIH3T3.

Regarding `C[C@H]1c2cccc(O)c2C(O)=C2C(=O)[C@]3(O)C(O)=C(C(N)=O)C(=O)[C@@H](N(C)C)[C@@H]3[C@@H](O)[C@@H]21`, the max response is -2.19% in the assay on CRL-7250, -8.48% in the assay on HEK293 and 1.59% in the assay on NIH3T3. Besides, the result in the assay with CRL-7250, in the assay with HaCat [1], with NIH3T3 and in the assay with HACAT [2] was inactive.

As to `COc1ccc2[nH]cc(CCNC(C)=O)c2c1`, the Potency entry with TAB109, with TAB113, in the assay with TAB165 and with W2 was “inactive” in each case. Further, the max response in the assay with CRL-7250 was -2.01% and -27.6%; with HEK293, 0.212%; in the assay on HaCat [1], -2.62%; in the assay on NIH3T3, 1.71%. The result in the assay on HEK293, in the assay with HaCat [1], with NIH3T3 and in the assay on HACAT [2] was inactive.

Consider `Cc1cnc(C(=O)NCCc2ccc(S(=O)(=O)NC(=O)NC3CCCCC3)cc2)cn1`, for which the Potency entry with TAB109, in the assay on TAB113, with TAB165 and with W2 was “inactive” throughout. For the same molecule, the max response with CRL-7250 was 0.493%; in the assay with HEK293, -14.8%; in the assay on HaCat [1], 0.0058%; with KB-3-1, -28.8% and 2.82%; with NIH3T3, 4.64% and -13.5%. The molecule was classed as inactive in the assay with CRL-7250, in the assay on HaCat [1] and in the assay with HACAT [2].

Regarding `NCCS(=O)(=O)O`, the Potency entry in the assay on TAB109, with TAB113 and in the assay with TAB165 was “inactive” each time. The max response in the assay with CRL-7250 was -1.77% and -3.17%; with HEK293, -1.38%; in the assay with NIH3T3 it was 0.192%. For the same molecule, the outcome in the assay with HEK293, in the assay on HaCat [1], in the assay with NIH3T3 and in the assay with HACAT [2] was inactive.

Consider `NC(=O)NO`, for which the Potency entry in the assay on TAB109, in the assay with TAB113, in the assay with TAB165 and with W2 was “inactive” in each case. Moreover, the Potency with CRL-7250 is 13.2 µM (active); in the assay with HEK293, 0.0526 µM (active); with KB-3-1, 6.62 µM (active); with NIH3T3 it was 18.7 µM (active). The max response in the assay with HEK293 is 4.27%; in the assay with HaCat [1], -18.6%; in the assay with KB-3-1 it was 2.92%; in the assay with NIH3T3 it was 2.15%.

Regarding `CN(C)C(=N)N=C(N)N`, the Potency entry with TAB109, with TAB113, in the assay with TAB165 and in the assay on W2 was “inactive” each time. Also, the outcome with CRL-7250, with HEK293, in the assay on HaCat [1] and with HACAT [2] was inactive. Also, the max response was 2.32% in the assay with HEK293; -1.82% and 7.62% in the assay with KB-3-1; -1.85% and 1.26% in the assay on NIH3T3.
